From PubChem BioAssay (NCI) come the findings set out here.

What all share (experiment): NCI-60 one-dose screen, 48 h (100 = growth as untreated, 0 = no growth, -100 = all killed)
In test [1] the test system is NCI-H226 lung. The settings on record: 10 µM unless noted.
Test [2] has as its system HOP-92 NSCLC. The following applies: 10 µM unless noted.
In test [3] the test system is SF-295 CNS. The settings on record: 10 µM unless noted.
The subject of test [4] is HCT-15 colon. The following applies: 10 µM.
Test [5] relates to SNB-19 CNS. The following applies: 10 µM unless noted.
In test [6] the test system is SK-MEL-5 melanoma. The following applies: 10 µM unless noted.
Test [7] concerns LOX IMVI melanoma. The following applies: 10 µM unless noted.
In test [8] the test system is EKVX NSCLC. The settings on record: 10 µM unless noted.
For test [9], the system named is TK-10 renal. The following applies: 10 µM unless noted.
Test [10] deals with MOLT-4 leukemia. The following applies: 10 µM.
In test [11] the test system is SR leukemia. The following applies: 10 µM.
The subject of test [12] is RPMI-8226 leukemia. The settings on record: 10 µM unless noted.
In test [13] the test system is IGROV1 ovarian. The following applies: 10 µM.
The test system of test [14] is HCC-2998 colon. The settings on record: 10 µM unless noted.
Test [15] relates to NCI-H322M lung. The following applies: 10 µM unless noted.
The subject of test [16] is HOP-62 NSCLC. The settings on record: 10 µM unless noted.
Test [17] has as its system NCI-H522 lung. The settings on record: 10 µM unless noted.
Test [18] has as its system K-562 leukemia. The following applies: 10 µM unless noted.
Test [19] concerns CCRF-CEM leukemia. The following applies: 10 µM unless noted.

Compounds without any hit were thinned out: in the full panel of roughly 83,000, 20% have a hit.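 For each line, cells grew in 96-well plates with the test compound present at a single concentration for 48 hours.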 Values without a mark were called inactive. The source made the active and inactive calls. How the source made its calls: active means growth percent below 10; inactive means the rest.

For `CCC(C)(C)O`, the growth in test [1] is 102%; in [2], 95.3%; in test [3] it was 87.7%; in test [4], 99.9%; in test [5] it was 104%; in [6], 101%. Besides, the growth in test [7] was 108%; in [8] it was 98%; in test [9], 107%; in test [10], 121%; in test [11], 101%; in test [12], 106%. The values for the growth in test [13] and in test [14] were 117% and 112%, respectively.
Take `COc1c(O)c2c3c(c1OC)-c1ccccc1CC3N(C)CC2` (configuration not stated): the growth was 96.1% in [15]; 104% in [16]; 110% in test [2]; 88.6% in [17]; 92.3% in test [18]; 99.9% in test [3]. Moreover, the growth in [4] is 105%; in [5], 102%; in test [6], 108%; in [7], 99.3%; in [8] it was 115%; in test [9] it was 102%. Further, the growth in [19] was 98.7%; in test [10], 83.6%; in [11], 75.1%; in test [13], 96.8%; in [14], 111%.
For `COc1ccc(NP2(=O)OCC(C)(N)CO2)cc1` (configuration not stated), the growth in [1] was 105%; in test [2] it was 94.8%; in [17], 92.5%; in test [18], 88.9%; in test [4] it was 89.3%; in [5], 105%. The growth in test [6] was 96.3%; in test [7] it was 89.4%; in test [8], 120%; in test [9], 93.2%; in test [19] it was 88.9%; in test [10], 82.2%. The figures for the growth in [11] and in [13] were 88.7% and 102%, respectively.
Regarding `O=C(O)C1(Br)CC12c1ccccc1-c1ccccc12` (configuration not stated), the growth is 98.9% in [1]; 100% in [2]; 95.9% in [17]; 86.6% in test [18]; 101% in [4]; 104% in test [5]. The growth in [6] was 98.4%; in test [7], 96.1%; in [8] it was 116%; in test [9], 88%; in [10], 86%; in test [11], 88.9%. The growth in test [13] is 99.7%; in test [14], 106%.
Consider `C=CC(O)CN1CC1CC` (configuration not stated), for which the growth in test [15] is 106%; in test [16] it was 101%; in test [2] it was 93.6%; in test [18] it was 101%; in test [3], 102%; in test [5], 97.8%. Also, the growth is 115% in test [6]; 102% in test [8]; 116% in test [19]; 96.2% in test [10]; 108% in test [13]; 96.2% in [14].
As to `Cc1cc(CCl)c(C)cc1CCl`, the growth in test [15] is 15%; in test [16], 15.3%; in test [2], 79.3%; in test [17] it was 55.5%; in test [18], 63.8%; in test [3], 25.7%. Also, the growth in test [4] was 75.2%; in test [5], 51%; in [6] it was 70.1%; in [7] it was 28%; in test [8], 106%; in [9], 37.3%. Also, the growth in test [19] was 19.7%; in test [12], 26.4%; in test [13], 26.4%; in [14], 71.4%.
For the compound `O=c1[nH]c2cc(Cl)ccc2n1C1CCN(CCCC(c2ccc(F)cc2)c2ccc(F)cc2)CC1`, the growth in [15] was 78.1%; in [16], 67.2%; in test [2], -37.7% (active); in [18] it was -59.9% (active); in test [3], -27.6% (active); in [4], -30.3% (active). In addition, the growth is 73.8% in [5]; -80.9% (active) in test [6]; -91.9% (active) in [7]; 61.5% in [8]; -39.3% (active) in test [19]; -28.3% (active) in [10]. In addition, the growth in [11] is 16.2%; in test [12], -52.8% (active); in [14], -63.4% (active).
